Inconclusive results are not listed. The source made the active and inactive calls. Unless noted, calls follow the shape of the dose curve; as a rule, active = well fitted curve in the direction sought with a large enough effect in the repeat runs; inconclusive = weak or mixed curves; inactive = no such curve, though single readings can be large; an effect the other way counts as inactive or inconclusive.
How the values were obtained:
[1] = biological target: Luciferin 4-monooxygenase (Photinus pyralis) (UniProt P08659); experiment: qHTS assay to identify small molecule inhibitors of firefly luciferase (AID 1224835); also: nearly all actives have a fitted effect of over 25% in size
Chain of Luciferin 4-monooxygenase (Photinus pyralis) (P08659 whole entry, looked up): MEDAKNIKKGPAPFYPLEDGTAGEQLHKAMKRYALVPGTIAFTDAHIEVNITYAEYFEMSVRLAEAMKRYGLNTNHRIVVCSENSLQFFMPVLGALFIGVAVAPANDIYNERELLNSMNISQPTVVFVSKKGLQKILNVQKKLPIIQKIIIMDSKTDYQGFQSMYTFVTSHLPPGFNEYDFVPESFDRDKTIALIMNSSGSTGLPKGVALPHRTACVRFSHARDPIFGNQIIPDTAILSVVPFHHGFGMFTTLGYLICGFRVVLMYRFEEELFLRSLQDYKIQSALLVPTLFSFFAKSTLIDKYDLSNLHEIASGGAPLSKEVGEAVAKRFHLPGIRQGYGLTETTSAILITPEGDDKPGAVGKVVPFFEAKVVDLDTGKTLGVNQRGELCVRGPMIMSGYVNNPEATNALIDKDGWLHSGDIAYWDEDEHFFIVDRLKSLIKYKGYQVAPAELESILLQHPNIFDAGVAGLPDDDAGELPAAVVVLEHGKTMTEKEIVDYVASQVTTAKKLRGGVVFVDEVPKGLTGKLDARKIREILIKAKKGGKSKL
Outline: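 Inhibition of purified Photinus luciferase is measured by luminescence. Substrate levels (D-luciferin, ATP) sit at their KM values. Each compound is tested in a concentration series.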

[2] = qHTS assay to identify small molecule agonists of the constitutive androstane receptor (CAR) signaling pathway - cell viability counter screen (AID 1224836); also: nearly all actives have a fitted effect of over 45% in size
Outline: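 23 h treatment, 37 C, 5% CO2. Cell line: HepG2 stably expressing hCAR with a CYP2B6-2.2kb construct. Co-treatment: PK11195, 0.75 uM final. Read-out: CellTiter-Fluor fluorescence intensity.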

[3] = qHTS assay to identify small molecule antagonists of the constitutive androstane receptor (CAR) signaling pathway - cell viability counter screen (AID 1224837); also: nearly all actives have a fitted effect of over 45% in size
Outline: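 Counter screen run in HepG2-CYP2B6-hCAR cells: 4 hr settle, compound titration (15 concentrations) with 50 nM CITCO, 23 hr at 37 C/5% CO2, CellTiter-Fluor fluorescence.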

[4] = biological target: Nuclear receptor subfamily 1 group I member 3 (Homo sapiens) (UniProt Q14994); experiment: qHTS assay to identify small molecule antagonists of the constitutive androstane receptor (CAR) signaling pathway (AID 1224838);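 also: HepG2 cells stably expressing hCAR with CYP2B6 luciferase reporter stimulated by CITCO; nearly all actives have a fitted effect of over 40% in size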
Chain of Nuclear receptor subfamily 1 group I member 3 (Homo sapiens) (Q14994 whole entry, looked up): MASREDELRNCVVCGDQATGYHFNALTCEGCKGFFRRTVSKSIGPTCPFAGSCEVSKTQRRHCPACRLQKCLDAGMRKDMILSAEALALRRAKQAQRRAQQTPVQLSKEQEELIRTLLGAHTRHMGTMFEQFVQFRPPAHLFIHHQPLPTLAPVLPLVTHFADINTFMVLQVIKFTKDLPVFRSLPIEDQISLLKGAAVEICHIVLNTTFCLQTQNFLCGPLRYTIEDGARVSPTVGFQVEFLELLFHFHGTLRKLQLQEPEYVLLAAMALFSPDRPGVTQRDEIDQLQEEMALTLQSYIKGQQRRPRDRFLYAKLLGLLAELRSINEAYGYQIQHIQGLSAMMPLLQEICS
Outline: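 Cell line: HepG2 double-stable for hCAR and CYP2B6-2.2kb reporter. Agonist: CITCO, 50 nM final. Compounds: 15 concentrations, 24 h, 37 C. Detection: ONE-Glo luminescence.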

[5] = biological target: Nuclear receptor subfamily 1 group I member 3 (Homo sapiens) (UniProt Q14994); experiment: qHTS assay to identify small molecule agonists of the constitutive androstane receptor (CAR) signaling pathway (AID 1224839);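 also: HepG2 cells stably carrying human CAR and a CYP2B6 luciferase reporter; nearly all actives have a fitted effect of over 15% in size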
Outline: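 Compounds tested at 15 concentrations on HepG2 cells stably harbouring hCAR and CYP2B6-2.2kb reporter constructs, co-treated with PK11195 (0.75 uM final), 24 h at 37 C; luminescent reporter signal quantified.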

[6] = qHTS assay to identify small molecule antagonists of the estrogen related receptor signaling pathway with the pleiotropic PPARgamma coactivator (PGC) from Tox21 10K library - cell viability counter screen (AID 1224840; active = well fitted cell-killing curve with a large enough effect in the repeat runs, not every such curve was filed as active; also: nearly all actives have a fitted effect of over 40% in size)
Outline: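 Following seeding of 2,000 PGC/ERR cells/well and 6 hours' incubation, test compounds were delivered in DMSO. The plates then sat 17.5 hours at 37 C before a fluorogenic live-cell protease reagent (CellTiter-Fluor) was read after 30 min.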

[7] = qHTS assay to identify small molecule antagonists of the estrogen related receptor signaling pathway with the pleiotropic PPARgamma coactivator (PGC) from Tox21 10K library (AID 1224841; call rule not given here; also: actives are mostly falling curves and most rising ones were filed inactive; nearly all actives have a fitted effect of over 50% in size)
Outline: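 qHTS antagonist format: PGC/ERR cells, 2k/well, compound in DMSO by pin transfer after 6 h attachment, 18 h treatment at 37 C, One-Glo luminescence read at 30 min.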

[8] = qHTS assay to identify small molecule agonists of the estrogen related receptor signaling pathway with the pleiotropic PPARgamma coactivator (PGC) from Tox21 10K library (AID 1224842); also: nearly all actives have a fitted effect of over 15% in size
Outline: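 Luminescence from One-Glo (30 min, room temperature) measured after PGC/ERR cells had 18 h at 37 C with pinned compound (23 nL in DMSO). Cells had been seeded at 2,000 per well and pre-incubated 6 h.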

[9] = qHTS assay to identify small molecule agonists of the hypoxia (HIF-1) signaling pathway - cell viability counter screen (AID 1224844; calls by dose curve; also: nearly all actives have a fitted effect of over 50% in size)
Outline: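 Cells (HRE-bla ME-180, 2,000 per well) sat 5 hrs at 37C, got compound for 17 hrs, were read for CCF4-AM FRET, and were finally lysed with CellTiter-Glo for a 30 min room-temperature luminescence read.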

[10] = qHTS assay to identify small molecule agonists of H2AX (AID 1224845; active = well fitted activation curve with a large enough effect in the signal ratio in the repeat runs, not every such curve was filed as active; the % refers to the signal ratio)
Outline: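 Phospho-H2AX Ser139 measured by HTRF (ex 320 nm; em 665 and 620 nm) after 24 hr antibody incubation. Compounds, 15 concentrations, 0.76% DMSO, were applied to CHO-K1 cells for 3hr at 37C before lysis.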

[11] = qHTS assay to identify small molecule agonists of the hypoxia (HIF-1) signaling pathway (AID 1224846; active = well fitted activation curve with a large enough effect in the signal ratio in the repeat runs, not every such curve was filed as active; the % refers to the signal ratio)
Outline: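 A low-serum medium (0.5% dialyzed FBS) holding 2,000 HRE-bla ME-180 cells per well is preincubated for 5 hrs, dosed with compounds by pintool, and kept a further 17 hrs at 37C, 5% CO2 before CCF4-AM FRET detection of beta-lactamase.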

[12] = qHTS assay to identify small molecule agonists of H2AX - cell viability counter screen (AID 1224847; calls by dose curve; also: top concentration of the series differs between compounds; nearly all actives have a fitted effect of over 30% in size)
Outline: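 Compounds tested at 15 concentrations were incubated 3 hr at 37C with wild-type CHO-K1 cells; cellular ATP-based luminescence (CellTiter-Glo) indicated viability.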

[13] = qHTS assay to identify small molecule agonists of the estrogen related receptor (ERR) signaling pathway from Tox21 library (AID 1224849; calls by dose curve; also: nearly all actives have a fitted effect of over 15% in size); conditions: ERR reporter cell line, ONE-Glo luciferase, 18 h; at 92.4 µM (top of the series) unless noted
Outline: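 Screening used an NTP-provided ERR luciferase cell line. Compounds in DMSO were added 6 h after seeding and left 18 h at 37 C before a 30 min ONE-Glo step and luminescence reading.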

[14] = qHTS RealTime-Glo MT Cell Viability Assay in HepG2 cells - 24 hour (AID 1224867); also: nearly all actives have a fitted effect of over 50% in size
Outline: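 Cells + NanoLuc/prosubstrate dispensed (600 cells/well) → 5 h at 37 C/5% CO2 → compounds in DMSO transferred → 40 h incubation at 37 C, luminescence read at 0, 8, 16, 24, 32, 40 h.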

[15] = qHTS RealTime-Glo MT Cell Viability Assay in HEK293 cells - 32 hour (AID 1224868); also: top concentration of the series differs between compounds; nearly all actives have a fitted effect of over 50% in size
Outline: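 Tox21 10K qHTS, HEK293, 600 cells/well, RealTime-Glo reagent co-dispensed with cells; 5 h preincubation, compound by pintool, 37 C, luminescence at 0–40 h.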

[16] = A CellTox Green Cytotoxicity Assay to monitor cytotoxicity in HEK293 cells - 0 hour (AID 1224869); also: nearly all actives have a fitted effect of over 50% in size
Outline: (§1)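 Fluorescence intensity, read at 0, 8, 16, 24, 32 and 40 h of compound treatment, reflected dye binding to DNA of dead HEK293 cells; compounds (23 nL, DMSO) were added 5 h after plating cells with reagent.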

[17] = qHTS RealTime-Glo MT Cell Viability Assay in HepG2 cells - 40 hour (AID 1224870); also: nearly all actives have a fitted effect of over 50% in size
Outline: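 Real-time viability: cells seeded at 600 per well together with NanoLuc and cell-permeant prosubstrate, compounds added after 5 h incubation. Luminescence tracked at 0, 8, 16, 24, 32 and 40 h of exposure.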

[18] = A CellTox Green Cytotoxicity Assay to monitor cytotoxicity in HEK293 cells - 40 hour (AID 1224871); also: nearly all actives have a fitted effect of over 45% in size
Outline: as §1

[19] = biological target: Thyrotropin receptor (Homo sapiens) (UniProt P16473); experiment: qHTS assay to identify small molecule agonists of the thyroid stimulating hormone receptor (TSHR) signaling pathway (AID 1224843; calls by dose curve; also: nearly all actives have a fitted effect of over 45% in size)
Chain of Thyrotropin receptor (Homo sapiens) (P16473 whole entry, looked up): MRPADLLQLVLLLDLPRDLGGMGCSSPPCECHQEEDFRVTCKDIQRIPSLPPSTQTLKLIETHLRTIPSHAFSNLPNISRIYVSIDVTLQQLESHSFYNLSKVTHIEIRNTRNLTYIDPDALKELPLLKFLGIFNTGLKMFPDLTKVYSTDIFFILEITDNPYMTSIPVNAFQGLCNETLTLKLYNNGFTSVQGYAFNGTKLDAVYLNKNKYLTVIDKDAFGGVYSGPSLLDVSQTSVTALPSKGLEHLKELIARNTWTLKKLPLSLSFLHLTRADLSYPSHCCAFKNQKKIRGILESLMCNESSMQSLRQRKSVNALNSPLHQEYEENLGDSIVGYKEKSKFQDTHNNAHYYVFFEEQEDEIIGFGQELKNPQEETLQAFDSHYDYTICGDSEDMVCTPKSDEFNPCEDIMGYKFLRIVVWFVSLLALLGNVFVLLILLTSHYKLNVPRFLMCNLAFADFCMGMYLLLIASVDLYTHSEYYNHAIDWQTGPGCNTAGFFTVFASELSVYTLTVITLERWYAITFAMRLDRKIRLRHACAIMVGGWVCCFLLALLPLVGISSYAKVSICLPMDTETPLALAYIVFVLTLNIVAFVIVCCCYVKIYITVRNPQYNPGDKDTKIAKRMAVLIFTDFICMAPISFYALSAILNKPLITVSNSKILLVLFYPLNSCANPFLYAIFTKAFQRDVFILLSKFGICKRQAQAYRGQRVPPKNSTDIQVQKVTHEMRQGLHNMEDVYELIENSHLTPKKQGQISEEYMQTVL
Outline: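 HEK293 cells stably bearing the thyrotropin receptor were plated at 800 cells/well and challenged with compound (30 min, RT). Accumulated cAMP was quantified via cAMP-d2 competing for cryptate-tagged antibody.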

[20] = qHTS assay to identify small molecule antagonists of the estrogen related receptor (ERR) signaling pathway from Tox21 library (AID 1224848); also: nearly all actives have a fitted effect of over 50% in size
Outline: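 Reading was by luminescence 30 min after ONE-Glo addition. Before that, ERR cells at 2,000 per well had rested 6 h at 37 C/5% CO2 and then received pin-tooled compounds in DMSO for 18 h at 37 C.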
% is scaled to controls: 0 for no effect and ±100 for the full control effect.

N#Cc1ccc(C(=O)O)cc1
inactive: Potency [1] | Potency [2] | Potency [3] | outcome [4] | Potency [5] | outcome [6] | Potency [7] | outcome [8] | outcome [9] | outcome [10] | outcome [11] | Potency [12] | activity change, positive = activation [13] 1.83% | outcome [14] | Potency [15] | outcome [16] | outcome [17] | Potency [18]

Cc1ccccc1OCC(O)CO (centres undefined)
inactive: Potency [1] | Potency [2] | Potency [3] | outcome [4] | Potency [5] | outcome [6] | outcome [8] | Potency [19] | outcome [9] | outcome [10] | Potency [12] | activity change, positive = activation [13] 1.39% [at 42.5 µM] | outcome [14] | Potency [15] | outcome [16] | Potency [18]

Cc1ccc2c(c1)OCC(=O)CO2
inactive: Potency [1] | Potency [2] | Potency [3] | outcome [4] | Potency [5] | outcome [6] | Potency [19] | outcome [9] | outcome [10] | outcome [11] | Potency [12] | Potency [20] | Potency [15] | outcome [17] | Potency [18]

CNC(=O)[C@H]1O[C@@H](n2cnc3c(NCc4cc(Cl)ccc4OCc4cc(C)no4)ncnc32)[C@H](O)[C@@H]1N
inactive: Potency [1] | Potency [2] | Potency [3] | outcome [4] | Potency [5] | outcome [6] | outcome [8] | outcome [9] | outcome [10] | outcome [11] | Potency [12] | activity change, positive = activation [13] -1.8% | outcome [14] | Potency [15] | Potency [18]

COC(=O)CCc1ccc(OCC(O)CNC(C)C)cc1 (centres undefined)
inactive: Potency [1] | Potency [2] | Potency [3] | outcome [4] | Potency [5] | outcome [6] | Potency [7] | outcome [8] | Potency [19] | outcome [9] | outcome [10] | outcome [11] | Potency [12] | Potency [20] | activity change, positive = activation [13] 8.83% [at 42.5 µM] | Potency [15] | outcome [16] | outcome [17] | Potency [18]

O=C(NCCN1CCOCC1)c1ccc(Cl)cc1
inactive: Potency [1] | Potency [2] | Potency [3] | outcome [4] | Potency [5] | outcome [6] | outcome [8] | outcome [9] | outcome [10] | outcome [11] | Potency [12] | Potency [20] | activity change, positive = activation [13] 9.75% [at 42.5 µM] | outcome [14] | Potency [15] | outcome [16] | outcome [17] | Potency [18]

Cc1nc2n(c(=O)c1CCN1CCC(c3noc4cc(F)ccc34)CC1)CCC[C@H]2O
inactive: activity change, negative = inhibition [1] 0.0649% [at 23.6 µM] | viability change, negative = cytotoxic [2] 2.64% [at 19 µM] | activity change, negative = cytotoxicity [3] 1.56% [at 19 µM] | activity, negative = inhibition [4] 20.8% [at 19 µM] | activation [5] -1.43% [at 19 µM] | viability change, negative = cytotoxic [6] 11.2% [at 19 µM] | activity, negative = inhibition [7] -0.225% [at 19 µM] | activation [8] -0.0623% [at 19 µM] | activation [19] -7.95% [at 19 µM] | activity change, negative = cytotoxicity [9] 1.15% [at 15.8 µM] | activation (H2AX phosphorylation) [10] -1.87% [at 31.6 µM] | activation [11] -0.458% [at 15.8 µM] | activity change, negative = cytotoxicity [12] -0.277% [at 31.6 µM] | activity, negative = inhibition [20] 3.9% [at 19 µM] | activity change, positive = activation [13] 2.19% [at 19 µM] | activity change, negative = cytotoxicity [14] 1.28% [at 15.8 µM] | activity change, negative = cytotoxic [17] 0.984% [at 15.8 µM] | cytotoxicity increase [18] 6.76% [at 15.8 µM]

From PubChem BioAssay (Tox21)
